# PubChem BioAssay (NCI)
# This is part of a sample that, as a whole, favours compounds with a hit. Of some 83,000 tested, about 20% had one in any assay.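 Growth was measured after 48 h exposure to one concentration of compound in 96-well plates. Values under 10 count as active.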 Unmarked numbers belong to inactive results. Calls of active or inactive are those of the source.
# Test system: SNB-19 CNS
# Test: NCI-60 one-dose screen, 48 h (100 = growth as untreated, 0 = no growth, -100 = all killed)
# Settings: 10 µM
row,SMILES,growth
1,COc1cc2cc(C(=O)N3C[C@@H](CCl)c4c3cc(OC(=O)N3CCN(C)[C@@H]5CSSC[C@H]53)c3ccccc43)[nH]c2c(OC)c1OC,-15.4% (active)
2,CC1=C(CCC=O)C2=C(C)C3(CC3)[C@@](C)(O)C(=O)C2=C1,-100% (active)
3,COC(=O)C[C@](O)(CCC(C)C)C(=O)O[C@@H]1C(OC)=C[C@]23CCCN2CCc2cc4c(cc2[C@H]13)OCO4,-16.9% (active)
4,O=C(/C=C/c1ccc(Cl)cc1)c1nc2ccccc2n1Cc1ccc(F)cc1,25%
5,CC[C@]12C=CCN3CC[C@@]4(c5ccc(OC)cc5N(C)[C@H]4[C@@](O)(C(=O)OC)[C@@H]1OC(=O)CCC[P+](C1CCCCC1)(C1CCCCC1)C1CCCCC1)[C@@H]32,-60% (active)
6,CC1=C2C(=C[C@@](C)(COP(=O)(Oc3ccccc3)Oc3ccccc3)[C@@H]2O)C(=O)[C@@](C)(O)C12CC2,-17.5% (active)
7,CC(=O)Oc1ccccc1C(=O)NC([Se])=NC1CCCCC1,12.3%
8,CCOP(=O)(CC(F)(F)C(F)(F)F)OCC,95.7%
9,CC(C)C[C@H](NC(=O)CNC(=O)C[C@H]1O[C@@H]2OC3(C)CC[C@H]4[C@H](C)CC[C@@H]([C@H]1C)[C@@]24OO3)B(O)O,27.4%
10,C[C@H]1[C@@H](Oc2ccc(-c3cn(-c4ccnc5cc(Cl)ccc45)nn3)cc2)O[C@@H]2OC3(C)CC[C@H]4[C@H](C)CC[C@@H]1[C@@]24OO3,40.4%
11,C[C@H]1[C@H](OC(=O)CCC(=O)N(CCCc2cn(-c3ccc([N+](=O)[O-])cc3)nn2)CCNc2ccnc3cc(Cl)ccc23)O[C@@H]2OC3(C)CC[C@H]4[C@H](C)CC[C@@H]1[C@@]24OO3,67%
12,COc1cc2cc(C(=O)N3C[C@@H](CCl)c4c3cc(OC(=O)N3CCN(C)[C@@H]5CSSC[C@@H]53)c3ccccc43)[nH]c2c(OC)c1OC,-9.25% (active)
13,COc1cc2cc(C(=O)N3C[C@@H](CCl)c4c3cc(OC(=O)N3CCN(C(=O)CCC(=O)N5CCN(C)CC5)[C@@H]5CSSC[C@@H]53)c3ccccc43)[nH]c2c(OC)c1OC,-50.2% (active)
14,COC(=O)c1ccc(-n2cc(CCCN(CCNc3ccnc4cc(Cl)ccc34)C(=O)CCC(=O)O[C@@H]3O[C@@H]4OC5(C)CC[C@H]6[C@H](C)CC[C@@H]([C@H]3C)[C@@]46OO5)nn2)cc1,63.7%
15,O=C([Se]C1C=CCCC1)c1ccc(C(=O)[Se]C2C=CCCC2)s1 (stereo not given),-93.8% (active)
16,O=C(/C=C/c1cccc(Br)c1)c1nc2ccccc2n1Cc1ccc(F)cc1,47.1%
17,CC[C@]12C=CCN3CC[C@@]4(c5ccc(OC)cc5N(C)[C@H]4[C@@](O)(C(=O)OC)[C@@H]1OC(=O)CCC[P+](c1ccc(C)cc1)(c1ccc(C)cc1)c1ccc(C)cc1)[C@@H]32,-97.3% (active)
18,O=C(NC([Se])=NC1CCCCC1)c1ccccc1,24.6%
19,O=C(/C=C/c1ccc(F)cc1)c1nc2ccccc2n1Cc1ccc(F)cc1,13.8%
20,O=C(/C=C/c1ccccc1)c1nc2ccccc2n1Cc1ccc(Br)cc1,-90.1% (active)
21,C=CC[Se]C(=O)c1cncc(C(=O)[Se]CC=C)c1,-97.5% (active)
22,COc1ccc(OC)c(/C=C/C(=O)c2nc3ccccc3n2Cc2ccc(F)cc2)c1,-38.9% (active)
23,O=C(/C=C/c1ccc(F)cc1)c1nc2ccccc2n1Cc1ccc(Br)cc1,-63.7% (active)
24,CC[C@]12C=CCN3CC[C@@]4(c5ccc(OC)cc5N(C)[C@H]4[C@@](O)(C(=O)OC)[C@@H]1OC(=O)CCCC[P+](c1ccc(C)cc1)(c1ccc(C)cc1)c1ccc(C)cc1)[C@@H]32,-96.5% (active)
25,CC(C)N=C([Se])NC(=O)c1cccs1,4.61% (active)
26,CC1=C(CCC=NNC(N)=O)C2=C(C)C3(CC3)[C@@](C)(O)C(=O)C2=C1,-38.6% (active)
27,Cc1ccc2[nH]c(=S)n(-c3ccc(F)cc3)c(=O)c2c1,90.3%
28,C#CC[Se]C(=O)c1ccc2n[se]nc2c1,79.9%
29,CC1=C(COCCOC(=O)c2ccc(S(=O)(=O)F)cc2)C2=C(C)C3(CC3)[C@@](C)(O)C(=O)C2=C1,-10.6% (active)
30,CC12CCC3(CCC(=O)NCCCNc4ccnc5cc(Cl)ccc45)[C@@](C)(OO[C@]3(C)O1)O2,7.99% (active)
